Here are results for 16 molecules from ChEMBL document CHEMBL1961873, “Compounds: GSK PKIS; Assays: Nanosyn kinase panel” (2012).

The target of test [1] is T1, 3-phosphoinositide-dependent protein kinase 1 (Homo sapiens) (UniProt O15530).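 Also: values are mean inhibition of PDK1.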
T1 sequence (whole entry): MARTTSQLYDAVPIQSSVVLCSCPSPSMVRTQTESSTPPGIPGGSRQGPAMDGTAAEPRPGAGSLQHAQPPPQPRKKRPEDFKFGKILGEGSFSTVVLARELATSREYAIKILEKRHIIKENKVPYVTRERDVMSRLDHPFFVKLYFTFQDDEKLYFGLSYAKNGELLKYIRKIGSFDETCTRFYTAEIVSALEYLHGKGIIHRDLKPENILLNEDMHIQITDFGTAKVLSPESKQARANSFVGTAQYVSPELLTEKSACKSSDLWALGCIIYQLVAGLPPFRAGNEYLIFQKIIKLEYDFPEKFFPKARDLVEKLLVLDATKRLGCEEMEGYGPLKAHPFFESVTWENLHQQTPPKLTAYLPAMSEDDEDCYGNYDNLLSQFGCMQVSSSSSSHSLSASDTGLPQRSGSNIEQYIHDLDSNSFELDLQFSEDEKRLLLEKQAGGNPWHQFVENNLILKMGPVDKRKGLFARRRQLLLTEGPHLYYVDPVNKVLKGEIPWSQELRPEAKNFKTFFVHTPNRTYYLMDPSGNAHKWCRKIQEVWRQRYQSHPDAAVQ
Conditions: at 0.1 µM.

In test [2] the target is cAMP-dependent protein kinase catalytic subunit alpha (Homo sapiens) (UniProt P17612). Conditions: at 0.1 µM.
For test [3] the target is unchanged. Conditions: at 1 µM.
For test [4], the target named is Protein kinase C alpha type (Homo sapiens) (UniProt P17252). Conditions: at 0.1 µM.
For test [5] the target is unchanged. Conditions: at 1 µM.
The target in test [6] is Protein kinase C beta type (Homo sapiens) (UniProt P05771). Conditions: at 0.1 µM.
Sequence of Protein kinase C beta type (Homo sapiens) (P05771 2-671 limits assumed): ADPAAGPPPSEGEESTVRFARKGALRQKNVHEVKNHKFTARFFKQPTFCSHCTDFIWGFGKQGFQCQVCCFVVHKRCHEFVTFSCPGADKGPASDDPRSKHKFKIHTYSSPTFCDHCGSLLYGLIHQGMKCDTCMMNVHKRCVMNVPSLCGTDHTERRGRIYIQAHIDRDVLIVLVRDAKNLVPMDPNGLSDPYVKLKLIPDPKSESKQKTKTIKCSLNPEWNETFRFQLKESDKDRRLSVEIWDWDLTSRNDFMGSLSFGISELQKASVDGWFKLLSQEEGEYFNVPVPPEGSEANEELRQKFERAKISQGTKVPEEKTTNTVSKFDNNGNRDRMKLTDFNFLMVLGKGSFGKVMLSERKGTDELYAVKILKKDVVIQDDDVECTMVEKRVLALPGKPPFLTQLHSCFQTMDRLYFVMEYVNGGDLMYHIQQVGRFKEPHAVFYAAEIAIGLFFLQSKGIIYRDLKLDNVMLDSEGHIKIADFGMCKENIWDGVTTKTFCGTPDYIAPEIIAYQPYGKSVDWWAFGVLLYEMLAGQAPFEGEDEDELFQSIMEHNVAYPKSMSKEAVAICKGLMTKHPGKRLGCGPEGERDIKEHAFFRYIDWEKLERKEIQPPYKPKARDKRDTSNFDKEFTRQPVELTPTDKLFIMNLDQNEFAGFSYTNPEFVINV
For test [7] the target is unchanged. Conditions: at 1 µM.
Test [8] deals with Protein kinase C eta type (Homo sapiens) (UniProt P24723). Conditions: at 0.1 µM.
Sequence of Protein kinase C eta type (Homo sapiens) (P24723 whole entry): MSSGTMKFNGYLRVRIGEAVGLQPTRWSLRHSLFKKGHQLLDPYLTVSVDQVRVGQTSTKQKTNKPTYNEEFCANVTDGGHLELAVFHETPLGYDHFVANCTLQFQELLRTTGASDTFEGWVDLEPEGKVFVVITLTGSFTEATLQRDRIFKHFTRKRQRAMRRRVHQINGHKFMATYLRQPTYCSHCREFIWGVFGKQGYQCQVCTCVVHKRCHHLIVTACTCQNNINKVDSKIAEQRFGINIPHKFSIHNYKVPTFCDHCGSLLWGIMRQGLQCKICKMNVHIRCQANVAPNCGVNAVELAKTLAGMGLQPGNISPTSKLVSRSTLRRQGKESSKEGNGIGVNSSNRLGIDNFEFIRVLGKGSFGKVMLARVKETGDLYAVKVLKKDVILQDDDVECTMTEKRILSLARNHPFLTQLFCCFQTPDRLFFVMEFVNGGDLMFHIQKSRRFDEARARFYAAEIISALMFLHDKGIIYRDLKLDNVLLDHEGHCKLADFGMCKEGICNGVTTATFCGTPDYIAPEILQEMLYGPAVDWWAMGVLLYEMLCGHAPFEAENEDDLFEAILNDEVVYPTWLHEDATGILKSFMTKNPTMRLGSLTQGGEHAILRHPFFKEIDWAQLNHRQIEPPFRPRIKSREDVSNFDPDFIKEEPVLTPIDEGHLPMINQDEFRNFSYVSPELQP
For test [9] the target is unchanged. Conditions: at 1 µM.
Test [10] has as its target Protein kinase C gamma type (Homo sapiens) (UniProt P05129). Conditions: at 0.1 µM.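 Also: values are mean percent inhibition of PKC gamma.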

For `COc1ccc(-c2nn3ncccc3c2-c2ccnc(Nc3ccc(F)c(F)c3)n2)cc1`, the inhibition came to 0.91% in test [1]; 1.99% in [2]; 3.24% in [3]; 0.39% in test [4]; 1.74% in test [5]; 1.53% in [6]. For the same molecule, the inhibition in [7] came out at 5.16%; in test [8] it was 1.15%; in test [9], 7.16%; in test [10], 4.72%.

In the case of `CS(=O)(=O)Nc1ccc(-c2cc(-c3ccccc3)cc(C(N)=O)c2N)cc1`, the inhibition in test [1] is -0.56%; in [2] it was 0.69%; in [3], -0.07%; in test [4] it was 0.46%; in test [5] it was 1.59%; in test [6], -0.05%. Moreover, the inhibition in [7] was -0.92%; in test [8] it was 1.6%; in [9], 1.53%; in [10] it was 1.15%.

For `Cc1c2ccc(N(C)c3ccnc(Nc4cccc(S(N)(=O)=O)c4)n3)cc2nn1C`, the inhibition was 1.36% in test [1]; -2.27% in test [2]; -0.54% in [3]; -2.47% in [4]; -0.96% in test [5]; 0.1% in [6]. Further, the inhibition was -0.52% in [7], 4.05% in [8], 1.15% in test [9] and 1.65% in test [10].

Regarding `CNC(=O)c1cncc(/C=C/c2ccccc2C)c1`, the inhibition was 2.42% in test [1]; 4.12% in test [2]; 3.53% in test [3]; 0.63% in test [4]; 1.68% in test [5]; 1.31% in test [6]. Also, the inhibition in test [7] was 5.47%; in test [8] it was 4.83%; in test [9], 5.78%; in test [10], -2.58%.

Take `COc1c(C(N)=O)cc(-c2ccc(Cl)cc2)cc1-c1ccc(S(N)(=O)=O)cc1`: the inhibition in test [1] was determined as 1.2%; in test [2], 3.03%; in test [3] it was 4.3%; in [4] it was 0.59%; in [5], 1.5%; in test [6] it was 0.62%. Also, the inhibition in test [7] was determined as 3.84%; in test [8] it was 1.17%; in [9], 5.18%; in test [10] it was 1.45%.

As to `O=C(Nc1n[nH]c2nnc(-c3cccnc3)cc12)C1CC1`, the inhibition in [1] was -0.25%; in test [2], -0.44%; in [3], 0.38%; in [4] it was -0.19%; in test [5] it was 2.33%; in [6] it was -0.7%. Also, the inhibition was 0.6% in test [7], -1.43% in test [8], 2.91% in [9] and -0.5% in [10].

In the case of `CS(=O)(=O)CCNCc1ccc(-c2ccc3ncnc(Nc4ccc(OCc5cccc(C(F)(F)F)c5)cc4)c3c2)o1`, the inhibition is 0.06% in test [1]; 1.97% in test [2]; 4.62% in test [3]; 1.05% in [4]; 2.11% in [5]; 1.32% in [6]. Moreover, the inhibition in test [7] came to 0.08%; in [8] it was 6.28%; in test [9] it was 4.9%; in test [10] it was 2.65%.

As for `CC1=C(C(=O)Nc2ccc3[nH]ncc3c2)C(c2ccc(F)cc2)N=C(c2ccc(C(F)(F)F)nc2)N1` (stereo not given), the inhibition stood at 2.62% in test [1]; 3.58% in test [2]; 20.9% in test [3]; 1.25% in test [4]; 2.09% in test [5]; 0.07% in test [6]. In addition, the inhibition is -0.53% in test [7], 2.89% in test [8], 2.1% in test [9] and 0.54% in test [10].

Consider `O=C(O[C@H]1CN[C@H](C#Cc2cc3ncnc(Nc4ccc5c(ccn5Cc5cc(F)ccc5F)c4)c3s2)C1)N1CCOCC1`, for which the inhibition was found to be 2.16% in test [1]; 1.86% in [2]; 1.48% in test [3]; 0.78% in [4]; 2.63% in test [5]; 1.59% in test [6]. Besides, the inhibition in test [7] worked out at 1.27%; in [8], 5.63%; in test [9] it was 3.54%; in [10] it was 1.38%.

As for `COc1cccc(-n2ncc3c(N/N=C/c4ccc(C(=O)NCCN(C)C)cc4)ncnc32)c1`, the inhibition turned out to be 2.52% in test [1]; 2.29% in [2]; 11.4% in test [3]; 1.03% in test [4]; 9.37% in [5]; 1.2% in test [6]. Also, the inhibition in test [7] is 6.99%; in test [8], 2.52%; in [9], 0.62%; in [10], 26.3%.

Regarding `c1cnn2ncc(-c3ccnc(NCCCN4CCOCC4)n3)c2c1`, the inhibition in [1] came out at 1.41%; in test [2], 2.68%; in [3] it was 5.3%; in test [4] it was 0.87%; in [5] it was 2.26%; in test [6] it was 2.73%. Besides, the inhibition in test [7] worked out at 5.57%; in [8] it was 3.67%; in test [9], 2.05%; in [10], 3.52%.

With `CCS(=O)(=O)c1ccc(OC)c(Nc2ncc(-c3cccc(C(C)=O)c3)o2)c1`, the inhibition in test [1] is 0.17%; in test [2] it was 1.47%; in test [3], 1.88%; in test [4], 0.74%; in test [5] it was 0.95%; in test [6] it was -0.44%. Moreover, the inhibition was 3.77% in test [7], 3.76% in [8], 3.11% in test [9] and 2.68% in [10].

On to `OCCCNc1nccc(-c2c(-c3ccc(F)cc3)nn3cc(C(F)(F)F)ccc23)n1`, for which the inhibition in test [1] turned out to be 2.27%; in test [2], 5.3%; in [3], 1.41%; in [4], 0.43%; in [5], 2.81%; in test [6] it was 3.23%. The inhibition in [7] came out at 5.54%; in [8] it was 3.94%; in test [9], 0.31%; in [10] it was 2.28%.

For the molecule `CN1CCC(n2cnc(-c3ccc(F)cc3)c2-c2ccnc(NCCO)n2)CC1`, the inhibition amounted to 1.23% in test [1]; 2.28% in test [2]; 4.71% in test [3]; 1.14% in [4]; 6.57% in test [5]; 0.78% in test [6]. Besides, the inhibition in test [7] turned out to be 5.76%; in test [8], 3.08%; in test [9], 2.5%; in test [10], 3.49%.

For the molecule `COc1ccccc1-c1cc(/C=C2\C(=O)Nc3ncc(Br)cc32)cc(Br)c1O`, the inhibition in test [1] is 2.09%; in test [2] it was 1.83%; in test [3] it was 1.05%; in [4], 0.82%; in test [5], 1.73%; in [6], -0.31%. Besides, the inhibition is 0.26% in test [7], 2.06% in test [8], 1.62% in [9] and -0.61% in test [10].

Turning to `NS(=O)(=O)c1ccc(N/N=C2\C(=O)Nc3ccc(C(=O)NCc4ccncc4)cc32)cc1`, the inhibition in [1] was 10.9%; in test [2] it was 5.56%; in [3], 8.91%; in test [4], 0.49%; in test [5], 2.27%; in test [6] it was -0.39%. The inhibition was determined as 5.08% in test [7], 6.25% in test [8], 4.31% in [9] and 1.42% in test [10].
